MLL AF4-AF9 inh: inhibitors of human MLL-AF4/AF9 interaction. P42568. AlphaScreen, biotin-AF4 peptide binding to FLAG-AF9. inhibition, % at 10 µM. 0.47% of 350,000 active;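 active = every replicate reaching a set inhibition limit, whatever the replicate mean, cut at about 25% in these data; inconclusive = mean inhibition reaches that limit but some replicates miss it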;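 note: 0% = plate neutral control median and 100% = total signal loss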
RAD52 anneal inh: inhibitors of human RAD52 DNA annealing; P43351; recombinant RAD52 DNA annealing, FRET fluorescence; 0.46% of 360,000 active; inhibition, % at 18.7 µM;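 active = every replicate showing at least 50% inhibition; inconclusive = mean inhibition at least 50% but not in every replicate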
Target sequence (P43351 whole entry, looked up): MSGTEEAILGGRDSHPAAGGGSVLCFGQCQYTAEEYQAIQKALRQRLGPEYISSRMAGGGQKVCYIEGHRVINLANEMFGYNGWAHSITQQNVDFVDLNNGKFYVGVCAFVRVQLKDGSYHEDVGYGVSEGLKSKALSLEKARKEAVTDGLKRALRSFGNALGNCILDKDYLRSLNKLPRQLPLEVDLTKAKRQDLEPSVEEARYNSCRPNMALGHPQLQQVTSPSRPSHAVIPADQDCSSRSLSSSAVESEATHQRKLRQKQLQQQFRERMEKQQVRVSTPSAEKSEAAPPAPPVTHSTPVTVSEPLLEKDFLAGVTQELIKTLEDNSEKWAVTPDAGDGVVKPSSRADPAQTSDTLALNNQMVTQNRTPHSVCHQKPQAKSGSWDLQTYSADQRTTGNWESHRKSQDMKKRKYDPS
FGF22 binding: FGF22 (human) thermal shift binding; Q9HCT0; recombinant FGF22 thermal shift, SYPRO orange fluorescence; percent of sucrose octasulfate shift, DMSO zero; activity (Tm shift, normalised), % at 9.99 µM; 1.5% of 340,000 active; AID 651658;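 active = mean Tm shift, scaled 0 neutral to 100 positive control, at about 1.3% or above, every replicate too, limit read from the data; inconclusive = no clear call, values can overlap the other calls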
Target sequence (Q9HCT0 whole entry, looked up): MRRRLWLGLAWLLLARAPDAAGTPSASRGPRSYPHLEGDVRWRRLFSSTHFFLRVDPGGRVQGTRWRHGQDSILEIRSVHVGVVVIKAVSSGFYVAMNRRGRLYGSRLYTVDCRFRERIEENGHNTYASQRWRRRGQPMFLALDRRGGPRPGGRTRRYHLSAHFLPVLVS
ERAP1 inh: inhibitors of human ERAP1 aminopeptidase; inhibition, % at 10.7 µM; 0.15% of 340,000 active; recombinant ERAP1, Leu-AMC fluorescence, 60 min; Q9NZ08;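 active = mean replicate inhibition of at least 30%, or all replicates individually reaching that 30% level; inactive = mean below 30% and not every replicate reaching it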;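 note: 0% = neutral control wells and 100% = L-leucinethiol positive control wells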
DENV2 CPE rescue: DENV2-induced cell death inhibition; 1.7% of 350,000 active; DENV2-infected cells, cytopathic effect rescue, plate reader; CPE inhibition, % at 9.99 µM; AID 651640; in the data active = CPE inhibition above about 20%, passing the limit was not always enough; inconclusive = no clear call, values can overlap the other calls; tested in BHK-21 cells;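 note: 0% = median of neutral control wells and 100% = median of positive control wells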
The depositor's hits bear a star; u = inconclusive; x = not tested or not shown; ! = not active in a repeat. Shown are actives, neighbours in structure and some others; about 4% of the full set was active somewhere.

SMILES | MLL AF4-AF9 inh | RAD52 anneal inh | FGF22 binding | ERAP1 inh | DENV2 CPE rescue
O=C(C[C@H]1CC[C@H]2[C@@H](COC[C@H](O)CN2C(=O)Nc2ccccc2)O1)NCc1ccncn1 | 0.3 | -6.3 | -0.2 | 3.9 | -1.2
O=C(O)c1cccc(NN=C2c3ccccc3-c3ccccc32)c1 | 2.0 | -8.5 | 1.1 | 3.3 | 2.6
CC=Cc1ccc2n(c1=O)C[C@@H]1[C@@H](CO)[C@H](C(=O)NCc3ccccc3)[C@H]2N1Cc1ccccc1OC (mixture of isomers) | -0.8 | -50.4 | x | 1.0 | -12.8
COc1cccc(NC(=O)N[C@H]2C=C[C@@H](CC(=O)Nc3ccc(-c4ccccc4)cc3)O[C@H]2CO)c1 | 5.0 | -41.0 | -0.3 | -2.6 | 13.3
O=C(C1=C[C@@H](c2coc3ccccc3c2=O)C[C@@H](OCc2ccc(CO)cc2)O1)N1CCN(Cc2ccccc2)CC1 | -22.0 | -13.5 | 1.4* | 4.9 | 0.6
COc1cccc(C#Cc2cnc3c(c2)C(=O)N([C@@H](C)CO)C[C@@H](C)[C@@H](CN(C)C(=O)C2CCC2)O3)c1 | -1.2 | 10.8 | -0.2 | -1.5 | 24.9*
Cc1ccc(S(=O)(=O)N(C)C[C@@H]2OCCCC[C@@H](C)Oc3ccc(NC(=O)NC4CCCCC4)cc3C(=O)N([C@H](C)CO)C[C@H]2C)cc1 | -1.8 | 27.8 | -0.3 | -0.8 | 0.8
O=C(C1=C[C@@H](c2ccc(C(F)(F)F)cc2)C[C@@H](OCc2ccc(CO)cc2)O1)N1CCOCC1 | 0.8 | -68.8 | 0.0 | 1.2 | 25.0*!
CCCN(C)C[C@H]1Oc2cc(C#C[C@@H](C)O)ccc2S(=O)(=O)N([C@H](C)CO)C[C@H]1C | -0.1 | -1.1 | 0.2 | 0.7 | -3.9
Cc1cccc(CN2C(=O)/C(=C\c3ccc(C(=O)NCCCN4CCN(C)CC4)cc3)Oc3ccccc32)c1 | 3.0 | 29.9 | -0.1 | 4.2 | -7.8
CSc1nc2ccccc2s1 | -2.4 | -6.3 | 0.3 | 3.2 | 17.2
CNC[C@@H]1Oc2ccc(NC(=O)Nc3ccccc3)cc2C(=O)N([C@H](C)CO)C[C@@H]1C | 1.0 | -21.2 | 0.1 | 1.5 | -0.1
COc1cc2c(c3c1c(=O)c1ccccc1n3C)C=CC(C)(C)O2 | -12.0 | 1.2 | 0.1 | -36.0 | -0.6
C[C@H]1CN([C@@H](C)CO)S(=O)(=O)c2ccc(C#CC3CCCCC3)cc2O[C@H]1CN(C)C | 12.1 | 53.3* | -0.5 | -3.5 | 10.5
CCCn1c(=N)n(CC(O)COc2ccc(C)cc2)c2ccccc21 (stereo not drawn) | 2.8 | -2.3 | -0.1 | -2.5 | 41.4*
COc1ccccc1NC(=O)N(C)C[C@@H]1OCc2cn(nn2)CCCC(=O)N([C@@H](C)CO)C[C@@H]1C | -1.2 | -1.1 | -0.1 | -0.2 | -2.5
C#CCOCCOCCOCCNc1nc(N2CCN(C(=O)[C@H](CCCCN)n3cc([C@@H](N)[C@H](C)CC)nn3)CC2)nc(N2CCN(C(=O)[C@H](CCC(=O)O)n3cc([C@@H](N)CCCCN)nn3)CC2)n1 | 33.6* | 44.9 | -0.1 | 0.3 | -2.3
C[C@H](CO)N1C[C@H](C)[C@@H](CN(C)Cc2ccc(C(=O)O)cc2)Oc2ccc(NC(=O)Nc3cccc4ccccc34)cc2CC1=O | 2.3 | 1.7 | -0.1 | -14.2 | 76.5*
COCC#Cc1cnc2c(c1)C(=O)N([C@@H](C)CO)C[C@@H](C)[C@@H](CN(C)C(=O)c1ccc(F)cc1)O2 | -2.1 | -0.3 | -0.2 | 0.5 | 12.8
Cc1ccc2c(CC(=O)OC(C)C(=O)Nc3ncc(Cl)cc3Cl)coc2c1 (stereo not drawn) | -1.9 | -29.0 | -0.3 | -0.1 | 78.7*
COc1cccc(NC(=O)N(C)C[C@@H]2Oc3cc(-c4ccccc4F)ccc3S(=O)(=O)N([C@H](C)CO)C[C@H]2C)c1 | -0.6 | 19.9 | -0.3 | 4.4 | -8.6
C/C=C/c1ccc2c(c1)O[C@@H](CN(C)C(=O)Nc1cc(F)ccc1F)[C@@H](C)CN([C@@H](C)CO)S2(=O)=O | -0.9 | -5.7 | 1.0 | 1.3 | 3.4
C[C@H](CO)N1C[C@H](C)[C@@H](CN(C)Cc2ccc(Cl)c(Cl)c2)OCCCC[C@H](C)Oc2ccc(NS(=O)(=O)c3ccccc3)cc2C1=O | 0.3 | -0.1 | 0.8 | -4.6 | 1.4
CCOC(=O)c1cnc2c(cnn2C)c1Cl | -0.7 | -1.3 | 43.5* | 2.7 | -3.9
CC[C@@]1(C(=O)OC)N[C@H](CN(C)C(C)=O)[C@@H]2C(=O)N(Cc3ccccc3)C(=O)[C@@H]21 | 1.1 | -2.4 | 43.7* | 0.3 | -1.8
SMILES | MLL AF4-AF9 inh | RAD52 anneal inh | FGF22 binding | ERAP1 inh | DENV2 CPE rescue
O=C(N/N=C/c1oc(O)c2ccccc12)c1ccccc1 | -8.0 | -10.2 | 43.5* | 3.1 | 2.2
Cc1cccc(NC(=O)Nc2ccc3c(c2)C(=O)N(C)[C@@H]2CC[C@H](CC(=O)O)O[C@H]2CO3)c1 | 1.0 | -10.5 | 0.0 | -5.8 | -1.8
COc1ccc(S(=O)(=O)N2C[C@H](O)COC[C@H]3O[C@H](CC(=O)NCCCN(C)C)CC[C@@H]32)cc1 | -1.6 | 14.1 | -0.5 | -1.1 | 20.6*
COc1ccc(NC(=O)Nc2ccc3c(c2)C(=O)N([C@H](C)CO)C[C@H](C)[C@@H](CN(C)S(=O)(=O)c2c(C)noc2C)OCCCC[C@H](C)O3)cc1 | x | x | -0.2 | x | u
O=C(Nc1cc(F)ccc1F)N1CCCCN2[C@H](CO)[C@H](c3ccc(-c4ccccc4)cc3)[C@H]2C1 | 6.9 | 2.8 | -0.3 | -2.0 | 62.0*
Cc1ccccc1S(=O)(=O)N1CC(=O)N2[C@H](CO)[C@@H](c3ccc(C#CCC(C)C)cc3)[C@@H]2C1 | -4.4 | -8.9 | x | 0.2 | 4.8
CC(=NNc1cc(C)c2ccccc2n1)c1ccccn1 | 28.6* | -93.8 | -0.2 | -0.4 | -5.0
C[C@@H]1CN([C@H](C)CO)C(=O)c2cc(-c3ccccc3F)cnc2O[C@@H]1CN(C)C(=O)c1cnccn1 | -2.4 | 1.4 | 0.1 | 0.1 | 2.4
CCCN(C)C[C@H]1Oc2ncc(C#CC3(O)CCCC3)cc2C(=O)N([C@H](C)CO)C[C@H]1C | 0.3 | -7.4 | 0.0 | 1.8 | 26.8*
CO[C@@H]1CN(C)C(=O)c2ccc(NS(=O)(=O)c3cn(C)cn3)cc2OC[C@@H](C)N(CC2CC2)C[C@H]1C | -2.3 | 12.7 | 0.4 | 1.1 | 21.4*
C/C=C/c1ccc2c(c1)O[C@@H](CN(C)C(=O)Nc1ccc(C(F)(F)F)cc1)[C@@H](C)CN([C@H](C)CO)S2(=O)=O | 1.3 | 6.8 | 1.4* | 0.1 | -8.0
CN(C)CC(=O)N1[C@@H]2c3ccc(-c4ccccc4)c(=O)n3C[C@H]1[C@H](CO)[C@H]2C(=O)N1CCCCC1 | -2.3 | 1.3 | -0.1 | -0.3 | -3.4
COc1ccc(-c2ccc([C@H]3[C@@H](CO)N4CCCCN(CC5CCOCC5)C[C@H]34)cc2)cc1 | 3.0 | 21.1 | 0.2 | -0.7 | 33.1*
CCN(C[C@H]1N[C@@H](CO)[C@@H]1c1ccccc1)C(=O)c1ccncc1 | -2.2 | -12.9 | 0.0 | -1.4 | -5.9
N#Cc1ccc(C23OCCN2CCn2c3c3ccccc3[n+]2[O-])cc1 (stereo not drawn) | 47.9* | -28.6 | 0.4 | 5.2 | 8.7
O=C(NCc1ccccn1)[C@@H]1[C@@H](CO)[C@@H]2Cn3c(cccc3=O)[C@H]1N2CC1CCCC1 | -3.7 | -10.7 | x | -3.5 | u

From PubChem BioAssay
